Data on 16 compounds can be found in PubChem BioAssay (NCI).

Test systems include T-47D breast; BT-549 breast; MDA-MB-435 melanoma; SW-620 colon; MCF7 breast; HCT-116 colon; HCC-2998 colon; KM12 colon.
Holding throughout (experiment): NCI-60 one-dose screen, 48 h (100 = growth as untreated, 0 = no growth, -100 = all killed)
Holding throughout (conditions): 10 µM unless noted

The panel holds about 83,000 compounds, 20% with a hit somewhere; the sample as a whole holds those more often.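 Treatment: one concentration, 48 hours, 96-well format. Scoring: percent growth, with anything below 10 considered active.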 Unmarked numbers belong to inactive results. Active and inactive are the calls of the source.

Consider `Cn1c(COC(=O)NCCn2ccnc2)nc2c(N3CCOCC3)nc(-c3ccccc3)nc21`, for which the growth with T-47D breast was -36.1% (active); in the assay on BT-549 breast, -78.2% (active); in the assay on MDA-MB-435 melanoma, -91.2% (active); in the assay with SW-620 colon it was -68.8% (active); with MCF7 breast, -67% (active); with HCT-116 colon it was -74.6% (active). The growth in the assay with HCC-2998 colon was -82.1% (active); with KM12 colon, -69.3% (active).
For `O=C(O)c1ccc[n+](CC(=O)N2CCN(c3cc4c(cc3F)c(=O)c(C(=O)O)cn4C3CC3)CC2)c1`, the growth is 85.9% in the assay with T-47D breast; 75.1% with BT-549 breast; 67.4% with MDA-MB-435 melanoma; -3.29% (active) with SW-620 colon; 50.9% in the assay with MCF7 breast; 23.9% in the assay with HCT-116 colon. Also, the values for the growth with HCC-2998 colon and with KM12 colon were 111% and 92.2%, respectively.
On to `COc1ccc(C(=O)/C=C/c2cn(Cc3ccc(Cl)cc3)c3ccccc23)cc1`, for which the growth is 48.2% with T-47D breast; 86.9% in the assay on BT-549 breast; -20.5% (active) in the assay with MDA-MB-435 melanoma; 28% in the assay on SW-620 colon; 52.6% in the assay on MCF7 breast; -77.5% (active) with HCT-116 colon. The figures for the growth in the assay on HCC-2998 colon and in the assay on KM12 colon were 59.7% and 32.2%, respectively.
`CC(=O)OCCCCCNc1ccccc1`: the growth is 103% in the assay on T-47D breast; 102% in the assay with BT-549 breast; 111% in the assay on MDA-MB-435 melanoma; 101% with SW-620 colon; 109% with MCF7 breast; 113% in the assay with HCT-116 colon. Besides, the growth with HCC-2998 colon is 107%; in the assay on KM12 colon it was 94.6%.
In the case of `Cn1c(=O)c2[nH]c(CCCc3nc4c([nH]3)c(=O)n(C)c(=O)n4C)nc2n(C)c1=O`, the growth in the assay on T-47D breast was 96.4%; with BT-549 breast it was 121%; in the assay on MDA-MB-435 melanoma it was 111%; in the assay on SW-620 colon, 112%; with MCF7 breast, 92.8%; in the assay with HCT-116 colon, 108%. The growth was 112% in the assay with HCC-2998 colon and 118% in the assay on KM12 colon.
On to `COc1ccc(/C=N/NC(=O)c2cccc3cc[nH]c23)cc1O`, for which the growth in the assay on T-47D breast was 41.4%; in the assay with BT-549 breast, 55.9%; in the assay with MDA-MB-435 melanoma, -21.4% (active); with SW-620 colon it was 29.8%; in the assay with MCF7 breast, 8.85% (active); in the assay with HCT-116 colon, 21.8%. Moreover, the results for the growth in the assay with HCC-2998 colon and with KM12 colon were 55.4% and 29.8%, respectively.
For the compound `CCOc1cc(CNc2ccc(N3CCOCC3)c(C(=O)O)c2)ccc1OC`, the growth with T-47D breast is 103%; with BT-549 breast, 108%; in the assay with MDA-MB-435 melanoma it was 104%; in the assay with SW-620 colon it was 98.5%; in the assay with MCF7 breast, 82.2%; in the assay with HCT-116 colon it was 119%. Besides, the growth in the assay with HCC-2998 colon is 99.9%; in the assay on KM12 colon it was 100%.
In the case of `O=S(=O)(NCCNc1nccc(-c2c(-c3ccc(F)c(O)c3)nc3occn23)n1)c1ccccc1`, the growth with T-47D breast is 71.9%; in the assay with BT-549 breast it was 80.8%; in the assay on MDA-MB-435 melanoma, 28.1%; with SW-620 colon, 63.5%; in the assay with MCF7 breast it was 36.5%; in the assay on HCT-116 colon it was 22.6%. Besides, the figures for the growth in the assay with HCC-2998 colon and in the assay with KM12 colon were 62.1% and 52.6%, respectively.
As to `O=S(=O)(c1ccccc1)N1CCCc2ccccc21`, the growth is 96.5% in the assay with T-47D breast; 110% with BT-549 breast; 110% with MDA-MB-435 melanoma; 104% in the assay with SW-620 colon; 96.8% in the assay on MCF7 breast; 105% in the assay on HCT-116 colon. In addition, the results for the growth in the assay on HCC-2998 colon and in the assay on KM12 colon were 103% and 100%, respectively.
On to `COc1ccc(OC)c(/C=C/[C@H]2O[C@@H](C)[C@H](O)[C@@H]2O)c1`, for which the growth in the assay with T-47D breast is 96%; in the assay on BT-549 breast, 104%; in the assay on MDA-MB-435 melanoma it was 100%; with SW-620 colon, 113%; in the assay with MCF7 breast, 101%; in the assay with HCT-116 colon, 101%. Also, the growth was 108% in the assay with HCC-2998 colon and 112% in the assay with KM12 colon.
With `Cc1c2c(cc[n+]1Cc1ccccc1)c1ccc(OCc3ccccc3)cc1n2Cc1ccccc1`, the growth is -4.02% (active) in the assay on T-47D breast; -90.4% (active) in the assay with BT-549 breast; -93.8% (active) in the assay on MDA-MB-435 melanoma; -88.1% (active) in the assay with SW-620 colon; -23.1% (active) with MCF7 breast; -95.6% (active) in the assay with HCT-116 colon. Besides, the values for the growth with HCC-2998 colon and in the assay on KM12 colon were -81.8% (active) and -98.4% (active), respectively.
In the case of `CNC(=O)Nc1ccc(-c2nc(N3CCOCC3)nc3c2cnn3C2CCOCC2)cc1`, the growth with T-47D breast is -15.6% (active); in the assay with BT-549 breast it was -15.4% (active); in the assay with MDA-MB-435 melanoma, -26.6% (active); in the assay with SW-620 colon, 12%; in the assay on MCF7 breast, 1.06% (active); in the assay with HCT-116 colon it was 12.7%. For the same compound, the results for the growth with HCC-2998 colon and with KM12 colon were 13.5% and 12.8%, respectively.
With `O=S(=O)(NCCCNc1nccc(-c2c(-c3ccc(F)c(O)c3)nc3sccn23)n1)c1ccc(F)cc1`, the growth was -1.88% (active) in the assay with T-47D breast; 26.7% in the assay on BT-549 breast; -11.7% (active) in the assay with MDA-MB-435 melanoma; 11.8% in the assay with SW-620 colon; 4.13% (active) with MCF7 breast; 0.843% (active) in the assay with HCT-116 colon. Further, the growth in the assay on HCC-2998 colon is 4.68% (active); with KM12 colon, 10.4%.
On to `c1ccc(-c2nnc(Nc3ccc4c(c3)OCCO4)o2)c(NCc2ccncc2)c1`, for which the growth with T-47D breast is 52.7%; in the assay on BT-549 breast, -15.1% (active); with MDA-MB-435 melanoma it was -34.6% (active); in the assay on SW-620 colon, 27.9%; with MCF7 breast it was 20%; in the assay on HCT-116 colon, 4.92% (active). Besides, the values for the growth with HCC-2998 colon and with KM12 colon were -22.3% (active) and -38.3% (active), respectively.
As for `Nc1c(C(=O)Nc2cccc3ccncc23)sc2nc3c(cc12)C(=O)CCC3`, the growth is 48.5% in the assay with T-47D breast; 50.6% in the assay with BT-549 breast; -35% (active) in the assay with MDA-MB-435 melanoma; 31.1% in the assay on SW-620 colon; 21.5% in the assay with MCF7 breast; 43.4% with HCT-116 colon. The growth in the assay on HCC-2998 colon is 77.2%; with KM12 colon it was 30.8%.
In the case of `COc1ccc(-c2cnc(N)nc2-c2ccc(OC)cc2O)cc1`, the growth is 93.7% in the assay on T-47D breast; 115% with BT-549 breast; 101% in the assay with MDA-MB-435 melanoma; 95.7% with SW-620 colon; 95.4% with MCF7 breast; 80.4% with HCT-116 colon. The growth was 103% in the assay with HCC-2998 colon and 45.5% with KM12 colon.
